From PubChem BioAssay (Tox21)
Where “and” joins values, the source holds several entries; their conditions need not be identical. Identical values can stand only once. Results filed as inconclusive are left out. A call without a number means that no potency is given here. Calls of active or inactive are those of the source. Unless noted, the call rests on the fitted dose curve; in most records, active means well fitted curve in the direction sought with a large enough effect in the repeat runs; inconclusive means weak or mixed curves; inactive means no such curve, though single readings can be large; an effect the other way counts as inactive or inconclusive.

How the values were obtained:
[1] = qHTS assay to identify aromatase inhibitors - cell viability counter screen (AID 743084);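 further: cells stimulated with testosterone during compound exposure; nearly all actives have a fitted effect of over 55% in size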; further: potency means the concentration at half of the fitted maximal effect
[2] = molecular target: Aryl hydrocarbon receptor (Homo sapiens) (UniProt P35869); test: qHTS assay to identify small molecule that activate the aryl hydrocarbon receptor (AhR) signaling pathway (AID 743085); further: nearly all actives have a fitted effect of over 15% in size; further: potency means the concentration at half of the fitted maximal effect;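 on activation: HG2L7.5c1 human HepG2 liver cells with stably integrated DRE-driven firefly reporter; series mostly up to about 70 µM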
In short: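 Cell line HG2L7.5c1 (human hepatoma, 20× DRE-luc). Plated, 5 h 37C, compound/DMSO added, 24 h 37C. CellTiter-Fluor 30 min 37C → fluorescence; then ONE-Glo 30 min RT → luminescence.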

[3] = qHTS assay to identify small molecule that activate the aryl hydrocarbon receptor (AhR) signaling pathway - cell viability counter screen (AID 743086); further: nearly all actives have a fitted effect of over 45% in size; further: potency means the concentration at half of the fitted maximal effect
In short: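 Cytotoxicity counter screen: CellTiter-Fluor signal (30 min, 37 C) in 4000 HepG2 cells/well carrying the DRE-luciferase reporter, following 24 h compound exposure at 37 C.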

[4] = molecular target: Peroxisome proliferator-activated receptor gamma (Homo sapiens) (UniProt P37231); test: qHTS assay to identify small molecule agonists of the peroxisome proliferator-activated receptor gamma (PPARg) signaling pathway (AID 743094; active means well fitted activation curve with a large enough effect in the signal ratio in the repeat runs, not every such curve was filed as active; the % refers to the signal ratio)
In short: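 Following 5 h plating at 37C, PPARg-bla HEK293H cells receive compound or DMSO for 17 h; fluorescence intensity is recorded after LiveBLAzer B/G loading for 1 h at room temperature.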

[5] = qHTS assay to identify small molecule antagonists of the peroxisome proliferator-activated receptor gamma (PPARg) signaling pathway - cell viability counter screen (AID 743194); further: nearly all actives have a fitted effect of over 55% in size
In short: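 Viability was measured as CellTiter-Glo luminescence in GeneBLAzer PPARg UAS-bla HEK293H cells. These cells had been exposed 17 h at 37 C to compounds together with rosiglitazone at 50 nM final, with the beta-lactamase readout taken in the same wells.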

[6] = qHTS assay for small molecule agonists of the antioxidant response element (ARE) signaling pathway - cell viability counter screen (AID 743203; calls by dose curve; further: nearly all actives have a fitted effect of over 55% in size)
In short: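 Compounds in DMSO were pinned onto ARE-bla HepG2 cells plated 5 hrs earlier at 2,000 cells/well. Sixteen hours later at 37C/5% CO2, CellTiter-Glo was added and luminescence measured after 30 min at room temperature.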

[7] = qHTS assay for small molecule activators of the heat shock response signaling pathway - cell viability counter screen (AID 743209); further: nearly all actives have a fitted effect of over 50% in size
In short: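 Counter screen for cytotoxicity in HeLa HSE-bla reporter cells. Treatment was 5 h at 37 C; viability was detected by luminescent ATP assay (CellTiter-Glo) in the same wells as the beta-lactamase read.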

[8] = qHTS assay to identify small molecule agonists of the peroxisome proliferator-activated receptor delta (PPARd) signaling pathway - cell viability counter screen (AID 743211); further: nearly all actives have a fitted effect of over 55% in size
In short: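 HEK293H PPARd-bla, 3000 cells/well; 5 h preincubation 37C/5% CO2; cpd in DMSO, 17 h 37C; B/G FRET substrate 2 h RT; CellTiter-Glo 30 min RT, luminescence.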

[9] = molecular target: Peroxisome proliferator-activated receptor delta (Homo sapiens) (UniProt Q03181); test: qHTS assay to identify small molecule agonists of the peroxisome proliferator-activated receptor delta (PPARd) signaling pathway (AID 743212; calls by dose curve)
In short: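 HEK293H UAS-bla reporter cells, human PPARd system; compounds delivered in DMSO after 5 h plating, then at 37 C. Beta-lactamase FRET read, 2 h RT substrate step.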

[10] = qHTS assay to identify small molecule antagonists of the peroxisome proliferator-activated receptor delta (PPARd) signaling pathway - cell viability counter screen (AID 743213); further: nearly all actives have a fitted effect of over 50% in size
In short: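 Luminescence from CellTiter-Glo, added after the bla read and incubated 30 min at room temperature, gives viability of HEK293H PPARd-bla cells exposed to compounds for 17 h at 37 C with 300 nM L165041.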

[11] = molecular target: Peroxisome proliferator-activated receptor delta (Homo sapiens) (UniProt Q03181); test: qHTS assay to identify small molecule antagonists of the peroxisome proliferator-activated receptor delta (PPARd) signaling pathway (AID 743215; active means well fitted inhibition curve with a large enough effect in the signal ratio in the repeat runs, not every such curve was filed as active; the % refers to the signal ratio;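 further: cells stimulated with agonist L165041 at 300 nM final during compound exposure; series mostly up to about 62 µM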)
In short: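 With L165041 present at 300 nM final, compounds were incubated 17 h at 37 C on PPARd UAS-bla HEK293H cells. A FRET-based beta-lactamase substrate was then applied for 2 h at room temperature and fluorescence intensity recorded.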

[12] = molecular target: Bile acid receptor (Homo sapiens) (UniProt Q96RI1); test: qHTS assay to identify small molecule antagonists of the farnesoid-X-receptor (FXR) signaling pathway (AID 743217; active means well fitted inhibition curve with a large enough effect in the signal ratio in the repeat runs, not every such curve was filed as active; the % refers to the signal ratio)
In short: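 In this cell-based antagonist screen, inhibition of CDCA-driven (50 uM final) UAS-beta-lactamase expression in HEK 293T cells was measured by FRET fluorescence following 16 h compound exposure at 37 °C.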

[13] = qHTS assay to identify small molecule agonists of the farnesoid-X-receptor (FXR) signaling pathway - cell viability counter screen (AID 743218); further: nearly all actives have a fitted effect of over 45% in size
In short: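 After 16 h at 37 C with test compounds, FXR-bla HEK 293T cells were given LiveBLAzer B/G substrate for 2 h at RT and then CellTiter-Glo; luminescence was taken after 30 min.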

[14] = molecular target: Bile acid receptor (Homo sapiens) (UniProt Q96RI1); test: qHTS assay to identify small molecule agonists of the farnesoid-X-receptor (FXR) signaling pathway (AID 743220; active means well fitted activation curve with a large enough effect in the signal ratio in the repeat runs, not every such curve was filed as active; the % refers to the signal ratio)
In short: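 Beta-lactamase reporter under UAS control in GeneBLAzer FXR HEK 293T cells (5000/well) measured with LiveBLAzer FRET substrate after 2 h at room temperature. Compound exposure lasted 16 h at 37C.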

[15] = qHTS assay to identify small molecule antagonists of the farnesoid-X-receptor (FXR) signaling pathway - cell viability counter screen (AID 743221; active means well fitted cell-killing curve with a large enough effect in the repeat runs, not every such curve was filed as active; further: nearly all actives have a fitted effect of over 50% in size)
In short: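 Luminescence from CellTiter-Glo measures cytotoxicity in GeneBLAzer FXR-UAS-bla HEK 293T cells. Cells were exposed to compounds with 50 uM chenodeoxycholic acid (final) for 16 h at 37 C, in wells also used for the reporter readout.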

[16] = molecular target: Vitamin D3 receptor (Homo sapiens) (UniProt P11473); test: qHTS assay to identify small molecule agonists of the vitamin D receptor (VDR) signaling pathway (AID 743222; calls by dose curve)
In short: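 VDR-bla cells were seeded, left 4 h, treated with compounds in DMSO for 16 h, incubated 2 h at RT with B/G FRET substrate, and read for fluorescence.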

[17] = molecular target: Vitamin D3 receptor (Homo sapiens) (UniProt P11473); test: qHTS assay to identify small molecule antagonists of the vitamin D receptor (VDR) signaling pathway (AID 743223; active means well fitted inhibition curve with a large enough effect in the signal ratio in the repeat runs, not every such curve was filed as active; the % refers to the signal ratio)
In short: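 Antagonist mode uses 1alpha,25-dihydroxyvitamin D3 at 3 nM final as stimulus. VDR-bla cells receive compounds in DMSO, incubate 16 h at 37C, then a beta-lactamase FRET substrate for 2 h at room temperature before fluorescence measurement.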

[18] = qHTS assay for small molecule agonists of the antioxidant response element (ARE) signaling pathway (AID 743202; active means well fitted activation curve with a large enough effect in the signal ratio in the repeat runs, not every such curve was filed as active; the % refers to the signal ratio)
In short: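 An ARE-responsive beta-lactamase gene stably integrated in HepG2 cells serves as reporter. After 5 h plating and 16 h compound incubation at 37 C, fluorescence of the B/G FRET substrate was measured.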

[19] = qHTS assay for small molecule activators of the heat shock response signaling pathway (AID 743210; active means well fitted activation curve with a large enough effect in the signal ratio in the repeat runs, with a control signal flat, not every such curve was filed as active; the % refers to the signal ratio;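 further: HeLa cells with beta-lactamase reporter driven by heat shock elements; series mostly up to about 63 µM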)
In short: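 In HSE-bla HeLa cells, 5 h compound incubation (37 C) precedes addition of LiveBLAzer B/G substrate; after 2.5 h at room temperature, fluorescence intensity indicates reporter induction.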

[20] = molecular target: Peroxisome proliferator-activated receptor gamma (Homo sapiens) (UniProt P37231); test: qHTS assay to identify small molecule antagonists of the peroxisome proliferator-activated receptor gamma (PPARg) signaling pathway (AID 743191; calls by dose curve; further: series mostly up to about 63 µM; nearly all actives have a fitted effect of over 30% in size)
In short: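 Beta-lactamase reporter under UAS control in HEK293H PPARg-bla cells; compound treatment 17 h at 37C. Read-out: fluorescence intensity after 1 h room-temperature incubation with LiveBLAzer B/G FRET substrate.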

Sequence of Bile acid receptor (Homo sapiens) (Q96RI1 whole entry, looked up): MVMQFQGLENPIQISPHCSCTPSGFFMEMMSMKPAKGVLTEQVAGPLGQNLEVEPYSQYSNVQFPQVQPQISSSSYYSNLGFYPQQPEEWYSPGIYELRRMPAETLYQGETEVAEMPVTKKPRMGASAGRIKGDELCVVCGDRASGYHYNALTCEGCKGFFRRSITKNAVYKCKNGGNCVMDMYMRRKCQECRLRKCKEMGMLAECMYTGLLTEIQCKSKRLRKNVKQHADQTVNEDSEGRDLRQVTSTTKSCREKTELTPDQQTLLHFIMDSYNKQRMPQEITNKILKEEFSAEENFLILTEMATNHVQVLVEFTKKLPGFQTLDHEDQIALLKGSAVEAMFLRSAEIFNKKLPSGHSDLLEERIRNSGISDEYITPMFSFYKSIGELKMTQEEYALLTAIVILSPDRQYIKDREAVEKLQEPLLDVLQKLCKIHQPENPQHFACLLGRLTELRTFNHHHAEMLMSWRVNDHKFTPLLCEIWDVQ
Sequence of Aryl hydrocarbon receptor (Homo sapiens) (P35869 whole entry, looked up): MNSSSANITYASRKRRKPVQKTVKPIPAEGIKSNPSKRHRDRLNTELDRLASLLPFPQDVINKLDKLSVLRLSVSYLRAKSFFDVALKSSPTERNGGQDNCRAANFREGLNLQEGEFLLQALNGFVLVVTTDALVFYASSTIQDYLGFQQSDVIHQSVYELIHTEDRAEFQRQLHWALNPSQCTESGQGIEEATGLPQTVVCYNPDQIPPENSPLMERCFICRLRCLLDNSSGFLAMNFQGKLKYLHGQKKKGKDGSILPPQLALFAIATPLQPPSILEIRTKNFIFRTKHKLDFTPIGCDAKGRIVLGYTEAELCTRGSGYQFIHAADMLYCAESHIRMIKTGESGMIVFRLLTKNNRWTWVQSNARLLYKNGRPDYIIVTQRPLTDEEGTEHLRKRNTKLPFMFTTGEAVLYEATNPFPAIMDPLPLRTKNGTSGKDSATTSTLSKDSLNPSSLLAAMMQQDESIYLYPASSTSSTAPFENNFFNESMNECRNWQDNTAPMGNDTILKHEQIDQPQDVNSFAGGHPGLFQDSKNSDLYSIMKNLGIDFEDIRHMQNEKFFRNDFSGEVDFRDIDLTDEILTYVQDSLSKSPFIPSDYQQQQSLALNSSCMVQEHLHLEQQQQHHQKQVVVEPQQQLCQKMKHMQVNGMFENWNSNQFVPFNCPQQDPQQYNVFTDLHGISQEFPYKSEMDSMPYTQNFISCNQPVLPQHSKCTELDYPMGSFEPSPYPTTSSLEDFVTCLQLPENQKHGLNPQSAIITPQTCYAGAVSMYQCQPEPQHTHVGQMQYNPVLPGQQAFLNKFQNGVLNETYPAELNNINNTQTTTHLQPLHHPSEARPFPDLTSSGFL
Sequence of Peroxisome proliferator-activated receptor delta (Homo sapiens) (Q03181 whole entry, looked up): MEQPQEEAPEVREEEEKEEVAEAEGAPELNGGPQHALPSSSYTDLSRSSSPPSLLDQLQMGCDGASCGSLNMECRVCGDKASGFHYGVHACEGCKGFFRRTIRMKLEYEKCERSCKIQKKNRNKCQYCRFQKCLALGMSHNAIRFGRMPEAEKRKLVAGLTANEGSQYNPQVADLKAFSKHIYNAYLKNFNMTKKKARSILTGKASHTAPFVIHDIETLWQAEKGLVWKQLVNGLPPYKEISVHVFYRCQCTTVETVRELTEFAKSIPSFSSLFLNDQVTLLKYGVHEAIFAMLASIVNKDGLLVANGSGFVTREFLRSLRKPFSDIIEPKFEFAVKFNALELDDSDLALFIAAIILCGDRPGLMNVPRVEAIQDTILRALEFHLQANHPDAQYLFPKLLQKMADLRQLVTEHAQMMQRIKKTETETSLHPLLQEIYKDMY
Sequence of Peroxisome proliferator-activated receptor gamma (Homo sapiens) (P37231 whole entry, looked up): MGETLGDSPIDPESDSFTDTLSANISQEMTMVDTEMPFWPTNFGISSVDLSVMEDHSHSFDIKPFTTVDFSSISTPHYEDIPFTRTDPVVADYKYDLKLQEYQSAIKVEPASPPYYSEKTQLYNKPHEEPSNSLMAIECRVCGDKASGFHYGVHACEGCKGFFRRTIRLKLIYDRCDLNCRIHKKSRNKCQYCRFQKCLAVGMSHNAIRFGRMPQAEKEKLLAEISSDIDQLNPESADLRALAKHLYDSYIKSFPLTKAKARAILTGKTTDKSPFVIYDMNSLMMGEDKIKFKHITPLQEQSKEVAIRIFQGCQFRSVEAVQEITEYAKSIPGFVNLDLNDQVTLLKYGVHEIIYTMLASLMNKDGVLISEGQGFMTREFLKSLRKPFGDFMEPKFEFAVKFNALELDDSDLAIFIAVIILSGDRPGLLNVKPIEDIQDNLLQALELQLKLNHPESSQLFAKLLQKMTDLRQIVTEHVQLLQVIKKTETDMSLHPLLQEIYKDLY
Sequence of Vitamin D3 receptor (Homo sapiens) (P11473 whole entry, looked up): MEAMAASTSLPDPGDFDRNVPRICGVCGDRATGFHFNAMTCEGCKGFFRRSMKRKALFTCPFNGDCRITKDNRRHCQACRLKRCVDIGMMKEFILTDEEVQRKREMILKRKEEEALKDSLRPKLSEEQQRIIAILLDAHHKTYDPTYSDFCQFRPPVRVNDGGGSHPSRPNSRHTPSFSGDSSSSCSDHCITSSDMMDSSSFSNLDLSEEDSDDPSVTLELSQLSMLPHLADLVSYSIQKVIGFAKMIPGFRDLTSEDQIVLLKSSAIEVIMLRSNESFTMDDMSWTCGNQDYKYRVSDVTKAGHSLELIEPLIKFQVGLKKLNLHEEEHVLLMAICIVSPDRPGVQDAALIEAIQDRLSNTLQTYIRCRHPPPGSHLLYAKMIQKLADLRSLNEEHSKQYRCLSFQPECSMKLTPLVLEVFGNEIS

SMILES	Potency [1]	Potency [2]	Potency [3]	outcome [4]	Potency [5]	Potency [6]	Potency [7]	Potency [8]	outcome [9]	Potency [10]	outcome [11]	outcome [12]	Potency [13]	outcome [14]	Potency [15]	Potency [16]	Potency [17]	Potency [18]	outcome [19]	Potency [20]
NC(=O)/N=N/C(N)=O	inactive	inactive	inactive	inactive	inactive	inactive	inactive	inactive	inactive	inactive	inactive	inactive	inactive	inactive	inactive	inactive	inactive	–	–	–
Nc1nc2ncc(CNc3ccc(C(=O)N[C@@H](CCC(=O)O)C(=O)O)cc3)nc2c(=O)[nH]1	inactive	inactive	inactive	inactive	inactive	inactive	inactive	inactive	inactive	inactive	inactive	–	inactive	–	inactive	inactive	–	inactive	inactive	–
Clc1ccc(Cl)c(Cl)c1Cl	inactive	inactive	inactive	inactive	–	inactive	inactive	inactive	inactive	inactive	inactive	inactive	inactive	inactive	inactive	inactive	inactive	inactive	inactive	inactive
Nc1c(S(=O)(=O)O)cc(Br)c2c1C(=O)c1ccccc1C2=O	34.4 µM (active)	31.3 µM (active) and 30.6 µM (active)	24.3 µM (active)	inactive	–	inactive	inactive	inactive	–	inactive	–	–	inactive	–	inactive	inactive	inactive	–	inactive	inactive
Cn1c([N+](=O)[O-])cnc1COC(N)=O	inactive	inactive	inactive	inactive	–	inactive	inactive	inactive	inactive	inactive	inactive	–	inactive	–	inactive	inactive	inactive	–	inactive	inactive
O=C(c1ccc(O)cc1)c1ccc(O)cc1O	inactive	24.3 µM (active)	inactive	inactive	inactive	inactive	inactive	inactive	inactive	inactive	inactive	inactive	inactive	inactive	inactive	–	–	–	inactive	–
CC1Cc2ccccc2N1NC(=O)c1ccc(Cl)c(S(N)(=O)=O)c1 (configuration not stated)	inactive	inactive	inactive	inactive	–	inactive	inactive	–	–	inactive	–	–	inactive	–	inactive	–	–	inactive	–	inactive
CCc1ccccc1O	inactive	inactive	inactive	inactive	–	inactive	inactive	–	inactive	inactive	inactive	inactive	inactive	inactive	inactive	inactive	inactive	inactive	inactive	inactive
